# Screening data: PubChem BioAssay, National Center for Advancing Translational Sciences (NCATS)
# Most compounds without a hit are left out; they make up all but 8% or so of the library.
# KB-V1 MDR tox – KB-V1 MDR subline cytotoxicity; KB-V1 MDR cells viability, CellTiter-Glo, 72 h; Potency, µM (top dose mostly 46.1 µM), usual class: cytotoxic; actives 3.4% (n = 400,000); also: nearly all actives have a fitted effect of over 60% in size
#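 In this primary screen, KB-V1 cells overexpressing P-gp are incubated with library compounds (lowest to highest concentration) for 72 h at 37 degrees C before a luminescent ATP viability read.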
# HT1080-NT tox – kills 2HG-producing HT-1080-NT fibrosarcoma cells; HT-1080-NT fibrosarcoma viability, CellTiter-Glo ATP luminescence, 48 h; Potency, µM (series often up to 46.1 µM), hits mostly cytotoxic; actives 1.6% (n = 360,000);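 also: NT is the 2HG producing partner of a matched IDH1 knockdown line; nearly all actives have a fitted effect of over 55% in size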
#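 Luminescent CellTiter-Glo readout after 48 hours of compound exposure at 37 degrees C defined viability of HT-1080-NT cells. Activity was normalized to DMSO wells and cell-free media wells; concentration-response curves were fitted and assigned curve classes.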
# MCF10A rereplic – DNA re-replication induction in MCF 10a cells | MCF 10A DNA re-replication, Hoechst nuclear intensity, 48 h | Potency, µM (series often up to 46.1 µM), hits mostly activators | actives 2.9% (n = 350,000); also: nearly all actives have a fitted effect of over 50% in size
# HT1080 IDH1KD tx – toxicity to HT-1080 IDH1 knockdown cells (counter line) | HT-1080 IDH1 knockdown viability, ATP luminescence, 48 h | Potency, µM (titrated, usually from 46.1 µM), usual class: cytotoxic | actives 2% (n = 360,000) | AID 686971
#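 After a 2 h attachment period, IDH1KD HT-1080 cells took pin-transferred compound for 48 h at 37 °C; ATP-based luminescence after 10 min room-temperature reagent incubation reported viability.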
# KB-3-1 tox – kills parental KB-3-1 adenocarcinoma cells. actives 1.4% (n = 400,000). AID 1347075. KB-3-1 viability, CellTiter-Glo ATP luminescence, 72 h. Potency, µM (series often up to 46.1 µM), actives largely listed as cytotoxic; also: nearly all actives have a fitted effect of over 60% in size
#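 Screening of KB-3-1 cells (DMEM, 10% FBS, phenol-red free) ran from lowest to highest compound concentration; after 72 h at 37 °C viability was read luminescently and curves fitted.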
# SW480 rereplic – DNA re-replication induction in SW480 cells | SW480 DNA re-replication, Hoechst DNA content imaging, 48 h | Potency, µM (highest dose often 46.1 µM), hits mostly activators | actives 1.8% (n = 340,000) | AID 624297; also: nearly all actives have a fitted effect of over 55% in size
#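 Quantitative HTS format with DMSO vehicle controls; 48 hr drug incubation at 37 C, then 40 min Hoechst staining and scanning imager measurement at 405 nm excitation.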
# Hits are given with their value; – = inactive; ? = inconclusive; · = no result shown; [ ] = remark or other dose. Calls follow the shape of the dose curve; as a rule, active = well fitted curve in the direction sought with a large enough effect; inconclusive = small, poorly fitted or top-dose-only effect, or another doubt; inactive = no such curve, though single readings can be large; an effect the other way counts as inactive or inconclusive.
SMILES,KB-V1 MDR tox,HT1080-NT tox,MCF10A rereplic,HT1080 IDH1KD tx,KB-3-1 tox,SW480 rereplic
COc1cc2oc(=O)cc(-c3ccc(-c4ccc(N(C)C)cc4)cc3)c2c(OC)c1OC,–,–,1µM,–,–,–
N=c1c(C(=O)NCc2ccco2)cc2c(=O)n3ccccc3nc2n1Cc1ccc(Cl)cc1,?,–,2.3µM,–,?,9.2µM
Cc1ccc(-c2cc(C(=O)N3CCCc4ccccc43)c3ccccc3n2)cc1,23µM,–,21µM,–,?,?
CC1CCc2[nH]c3ccc(C(=O)N(C)CC(=O)Nc4ccccc4Cl)cc3c2C1 (stereo unspecified),?,–,–,–,–,–
Cc1cc(-c2ccccc2)cc(=O)[nH]1,–,–,–,–,–,–
CC(=O)Nc1ccc(S(=O)(=O)N2CCN(c3cc(C)nc4ccccc34)CC2)cc1,–,–,–,?,–,–
COC(=O)CC1(C(=O)OC)Oc2ccc(Br)cc2C(=O)N1c1cccc(Cl)c1Cl (stereo unspecified),5.2µM,21µM,?,?,?,18µM
O=C(CSC1=NS(=O)(=O)c2cc(F)ccc2N1)Nc1ccccc1,?,–,?,–,–,–
COc1ccc(OCCn2c(NC(=O)c3ccco3)nc3ccccc32)cc1,–,?,11.6µM,?,–,4.11µM
Cc1nn(CC(=O)NNC(=S)NCC2CCCO2)c(C)c1Br (stereo unspecified),–,–,–,–,–,–
Nc1ncnc2c1ncn2C1C=C(CO)C(O)C1O (stereo unspecified),?,?,?,?,8.2µM,?
COc1cc2nc(CC(C)C)n(NC(=O)c3ccccc3)c(=O)c2cc1OC,7.3µM,–,–,–,–,–
O=C1c2ccccc2C(=O)N1Cc1cnc(N2CCN(c3ccccc3)CC2)s1,?,–,?,–,?,18.4µM
CCOC(=O)NC(NC(=S)Nc1ccccc1[N+](=O)[O-])C(Cl)(Cl)Cl (stereo unspecified),–,–,–,–,–,–
CCCOc1ccc(C(=O)Nc2ccc(C)cc2[N+](=O)[O-])cc1,–,–,?,–,–,–
Cc1cc(Br)c(S(=O)(=O)n2nnc3ccccc32)cc1C,–,–,10µM,–[9.24 µM],–,?
O=C1CCC(=O)N1c1ccc(NCc2ccccc2Cl)c([N+](=O)[O-])c1,–,–,–,–,–,–
COc1ccc([C@H]2CC(=O)C=C(c3ccccc3Oc3ccccc3)C2)cc1,–,–,–,–,–,–
Cc1ccc(-c2csc(NC(=O)c3ccc(Br)cc3)c2C(=O)O)cc1,–,–,?,–,?,–
COc1cc(C2c3c(-c4cc(C)cc(C)c4O)n[nH]c3C(=O)N2CCCO)cc(OC)c1OC (stereo unspecified),–,–,–,–,–,–
Cc1cc([N+](=O)[O-])ccc1-c1ccc(C2Nc3ccccc3C(=O)N2O)o1 (stereo unspecified),–,?,10µM,7.1µM,23µM,?
COc1cc(OC)cc(-c2cc3nc(C)c(CCC(=O)NC(C)CCc4ccco4)c(C)n3n2)c1 (stereo unspecified),–,–,?,–,–,–
CCC1CCCCN1C(=O)c1ccc(OC2CCN(C(=O)COC)CC2)cc1 (stereo unspecified),–,–,?,–,–,–
CC(=O)NC(C)(c1ccccc1)c1nc(-c2cnc3ccccc3c2)cs1 (stereo unspecified),–,–,·,–,–,·
Cc1sc(NC(=O)c2ccc(=O)n(C)n2)nc1-c1ccccc1,–,–,23µM,–,–,–
SMILES,KB-V1 MDR tox,HT1080-NT tox,MCF10A rereplic,HT1080 IDH1KD tx,KB-3-1 tox,SW480 rereplic
CC(=O)Nc1cccc(OC(=O)COc2ccc(Br)cc2)c1,–,–,–,–,–,29µM
Cc1cc(C)c2sc(N(CCCN(C)C)C(=O)c3ccc(Br)s3)nc2c1,–,23µM,?,?,–,?
COc1cc(O)c(CC=C(C)C)c(O)c1C(=O)CCc1ccc(O)cc1,–,–,6.51µM,?,–,?
COc1ccc(OCC(=O)NNC(=O)c2nn(C)c(=O)c3ccccc23)cc1,–,–,–,–,–,–
COc1cccc(NC2c3ccccc3C(=O)N2Cc2ccccc2Cl)c1 (stereo unspecified),–,?,?,?,–,21µM
COc1cc2c3nnc(-c4ccccc4)c-3cn(Cc3ccccc3F)c2cc1OC,–,?,23.1µM,?,?,23.1µM
CN(C)c1c(Cl)cc(/C=C/c2ccnc3ccccc23)cc1Br,16µM,·,·,·,18µM,·
COc1cc(C(=O)Oc2ccccc2/C=N/NC(=O)c2ccc(C)c(Cl)c2)cc(OC)c1OC,?,?,–,?,?,?
CC(Oc1cccc(Cl)c1)C(=O)Nc1cc(S(=O)(=O)N2CCOCC2)ccc1N1CCCCC1 (stereo unspecified),18µM,–,13µM,–,?,–
N#Cc1ccc(-c2ccc3c(c2)OCO3)nc1SCC(=O)OCc1ccccc1,–,–,–,–,–,–
O=C(NCCCc1ccccc1)c1ccccc1O,?,–,15µM,?,–,?
CCC1NC(=O)c2cccnc2-n2c1nc1cc(C)cc(C)c1c2=O (stereo unspecified),–,–,·,–,–,·
NC(=O)COC(=O)c1c2c(nc3ccccc13)CCCC2,–,–,–,–,–,–
Cc1cccc(Nc2nc(N)nc(CN3CCN(Cc4ccc5c(c4)OCO5)CC3)n2)c1,15µM,–,–,–,–,–
O=C(CN1CCCCCC1=O)OCc1ncc(-c2ccccc2)o1,–,–,–,–,–,–
Cc1ccccc1S(=O)(=O)Nc1ncnc2ccccc12,–,–,–,–,–,–
O=[N+]([O-])c1cccc(/C=N/Nc2nccnc2Cl)c1,–,?,–,–,–,–
COc1ccc(-c2csc(C(C)(O)c3ccccc3)n2)cc1OC (stereo unspecified),23µM,–,·,–,?,·
CC1CN(C(=O)CCC(=O)NC2CCCCC2)c2ccccc2S1 (stereo unspecified),–,–,–,–,–,–
Cc1ccc(S(=O)(=O)N2CCC(C(=O)N3CCC[C@H]3C(=O)NCc3ccccc3)CC2)cc1,?,–,–,–,–,–
O=C(CNCCC1=CCCCC1)Nc1ccccc1N1CCCCC1,?,–,?,?,–,–
CCOc1ccc2c(c1)-c1c(ssc1=S)C(C)(C)N2C(=O)c1ccco1,?,4.61µM,4.11µM,5.17µM,?,16.4µM
